Active and inactive are the calls of the source. The rule behind the calls is not given here.
Target: Mucolipin-3 (Homo sapiens) (UniProt Q8TDD5)
Assay: TRPML3 and TRPML2 channel agonists, cell-based, patch clamp, Fura-2 profiling panel (AID 2116)
Conditions: HEK293 cells expressing TRPML3-YFP, TRPML3 Fura-2 Imaging; Fura-2 340/380 ratio change, at 10 µM, stronger effect = higher value

Sequence of Mucolipin-3 (Homo sapiens) (Q8TDD5 whole entry, looked up): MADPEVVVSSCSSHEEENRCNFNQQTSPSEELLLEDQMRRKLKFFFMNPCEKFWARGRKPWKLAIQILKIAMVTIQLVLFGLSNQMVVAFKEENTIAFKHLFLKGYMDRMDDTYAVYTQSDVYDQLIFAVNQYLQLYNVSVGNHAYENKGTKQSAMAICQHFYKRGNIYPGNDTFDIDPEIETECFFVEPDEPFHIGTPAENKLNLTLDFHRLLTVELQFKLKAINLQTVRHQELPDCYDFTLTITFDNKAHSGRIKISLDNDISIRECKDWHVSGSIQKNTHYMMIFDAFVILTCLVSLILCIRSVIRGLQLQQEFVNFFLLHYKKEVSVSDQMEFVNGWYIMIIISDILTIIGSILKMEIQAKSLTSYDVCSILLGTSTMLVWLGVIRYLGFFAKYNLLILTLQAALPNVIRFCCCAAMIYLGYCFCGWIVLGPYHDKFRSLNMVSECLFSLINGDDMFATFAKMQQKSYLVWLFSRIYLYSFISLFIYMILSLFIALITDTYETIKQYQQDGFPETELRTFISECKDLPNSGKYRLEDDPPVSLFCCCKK

Cc1ccc(S(=O)(=O)Nc2ccccc2-c2ccccc2)cc1
delta F ratio: 0.51
outcome: active; no effect on six other TRP channels

O=S(=O)(NC1CCCCC1N1CCOCC1)c1ccc(Cl)cc1 (stereo not given)
delta F ratio: 1.38
outcome: active; no effect on six other TRP channels

O=S(=O)(Nc1ccccc1N1CCOCC1)c1ccc(Cl)s1
delta F ratio: 0.93
outcome: active; no effect on six other TRP channels

Cc1ccc(N2CCN(S(=O)(=O)N3CCCCC3)CC2)c(C)c1
delta F ratio: 0.99
outcome: active; no effect on six other TRP channels

O=S(=O)(Nc1ccccc1N1CCCCC1)c1ccc(Cl)s1
delta F ratio: 1
outcome: active; no effect on six other TRP channels
